Here are results for one compound from PubChem BioAssay AID602382 (Sanford-Burnham Center for Chemical Genomics, 2012).

A short description of this assay: spectral interference with molecular beacon fluorescence, dose response, artefact control for DNMT1 inhibitor project, biochemical, fluorescent molecular beacon (AID 602382). The settings on record: spectral interference counter-screen.

The list shows a part of the results. Activity calls are given as the source filed them. No rule for the calls is given here. A value given as a limit tells only on which side of the number the result lay.

For `Cc1c(C(=O)O)cccc1-n1c(C)cc(/C=C2\C(=O)NC(=O)N(c3ccc4c(c3)OCO4)C2=O)c1C`, the IC50 is > 99 µM (inactive).
